This is an account of results in PubChem BioAssay.

The source made the active and inactive calls.

The nature of the test: basal CRE-LacZ reporter activity in PC12 – cell-based, unstimulated, primary screen (AID 1145). The conditions noted are these: no forskolin, luminescence, 4.5 h, higher = more signal, called active from +8 up or from −8 down.
On to `COC(=O)CC=C[C@@H](C)[C@@H](C=NOC(C)CN1CCCCc2nc(C)c(C)cc21)OC` (stereo partly specified), for which the z-score was 1.41 (inactive).

As for `CCOC(=O)[C@H](CC(C)C)NC(=O)CCC1CC(OC(=O)NCc2ccc3c(c2)OCO3)CC2(CCCC(COC(=O)NCCc3ccc(Cl)cc3)O2)O1` (stereo partly specified), the z-score was 0.737 (inactive).

In the case of `CC(CCN1CCc2nc(-c3ccccc3)c(-c3ccccc3)cc2C1)=NO[C@H](C)c1cn([C@H](CO)Cc2ccccc2)nn1`, the z-score was 0.987 (inactive).

For `CC(CCC(=O)OC[C@H]1O[C@H](C#Cc2ccccc2)C=C[C@@H]1Oc1ccc(C)cc1)=NO[C@H](C)c1cn([C@@H]2COC[C@H]2O)nn1`, the z-score was 3.17 (inactive).

As to `CC(CCN1CCc2nc(-c3ccccc3)c(-c3ccccc3)cc2C1)=NOC(C)CN1CCCc2nc(C)c(C)cc21` (stereo unspecified), the z-score was 0.894 (inactive).

`CCC1=NOC(CCC2CC(OC(=O)NCc3cccc4c3OCO4)CC3(CCCC(COC(=O)NCCc4ccc(Cl)cc4)O3)O2)C1` (stereo unspecified): the z-score was -0.0755 (inactive).

With `CCOC(=O)CCN1C(=O)[C@H]2[C@@H]3C(=CC[C@H]2C1=O)C(=O)[C@H]1O[C@H]1[C@H]3O`, the z-score was 0.79 (inactive).

With `CON=C(C)CCC(=O)OC[C@H]1O[C@H](C#Cc2ccccc2)C=C[C@@H]1Oc1ccc(C)cc1`, the z-score was 0.415 (inactive).

`Cc1cc2c(nc1C)CCCCN2CC(O)CN1CCCc2nc(-c3ccc(Br)cc3)ccc21` (stereo unspecified): the z-score was 0.744 (inactive).

Consider `COC(=O)[C@H](C)NC(=O)CCC1CC(OC(=O)NCc2cccc3ccccc23)CC2(CCCC(COC(=O)NCCc3ccccc3OC)O2)O1` (stereo partly specified), for which the z-score is 0.556 (inactive).

Regarding `CC#CCOCCC=C1c2ccccc2[C@@H](OC)[C@@H]1C`, the z-score was 1.42 (inactive).

For the compound `CCO[C@H](c1cc(OC)cc([N+](=O)[O-])c1OC)[C@H](C)[C@@H](OC)[C@H](C)C=CCC(=O)OC`, the z-score was 0.0246 (inactive).

As for `O=C1[C@H]2[C@H]3[C@H](O)[C@H](O)CC(=NOC[C@@H](O)COCc4ccco4)[C@@H]3CC[C@H]2C(=O)N1c1cccc(Oc2ccccc2)c1`, the z-score is -1.02 (inactive).

Consider `COC(=O)[C@@H]1CC[C@H](C)[C@@H](c2ccc(Br)cc2)N1C[C@@H](O)CN=[N+]=[N-]`, for which the z-score was 0.105 (inactive).

`CCOC(=O)[C@H](Cc1ccccc1)NC(=O)CCC1CC(OC(=O)NCc2cccc3ccccc23)CC2(CCCC(COC(=O)NCC3CCCCC3)O2)O1` (stereo partly specified): the z-score was -0.343 (inactive).

Consider `C#CCCCON=C1[C@H]2CCn3c(=O)n([C@@H](CC)c4ccccc4)c(=O)n3[C@H]2[C@H](O)[C@@H]2O[C@H]12`, for which the z-score was 1.15 (inactive).

For the compound `C[C@@H]1C=CCC(=O)OC[C@H](C)C(=O)N[C@@H](Cc2ccccc2)C(=O)OC1`, the z-score is 1.43 (inactive).

For the compound `Cc1ccc2[nH]c3nc(CCCn4ccnc4-c4ccccc4)nnc3c2c1`, the z-score is -0.435 (inactive).

`CC(CCN1CCc2nc(-c3ccccc3)c(-c3ccccc3)cc2C1)=NO[C@@H](C)c1cc(-c2c(C)cc(C)cc2C)no1`: the z-score is 2.71 (inactive).

`O=C1[C@H]2CCn3c(=O)n(Cc4cc5c(cc4Cl)OCO5)c(=O)n3[C@H]2[C@H](O)[C@@H]2O[C@H]12`: the z-score was -0.925 (inactive).

In the case of `CCCNC(=O)OC[C@H]1O[C@H](CCON=C[C@@H](NS(=O)(=O)c2ccc(C)cc2)[C@H](C)C=CCC(=O)OC)C=C[C@@H]1Oc1ccc(OC)cc1`, the z-score was 3.17 (inactive).

Regarding `CCN1C(=O)[C@H]2[C@H]3[C@H](O)[C@H](O)CC(=NOCC[C@@H]4C=C[C@H](OC(C)=O)[C@@H](COC(C)=O)O4)[C@@H]3CC[C@H]2C1=O`, the z-score was 0.0757 (inactive).

As for `COc1ccc(O[C@H]2C=C[C@@H](c3ccccc3)O[C@@H]2COC(=O)CCC(C)=NOC[C@@H](O)COCc2ccco2)cc1`, the z-score is 3.94 (inactive).

In the case of `CC(C)[C@@H](OCc1ccccc1)[C@H](C)C=NOC[C@@H](O)[C@H]1O[C@@H]2OC(C)(C)O[C@@H]2[C@H]1O`, the z-score was -0.408 (inactive).

As for `O=C1C2=CC[C@H]3C(=O)N(Cc4ccccc4)C(=O)[C@H]3[C@H]2[C@H](O)[C@@H]2O[C@H]12`, the z-score was 0.518 (inactive).

Consider `COC(=O)[C@H](C)NC(=O)CCC1CC(OC(=O)NCc2ccc3c(c2)OCO3)CC2(CCCC(COC(=O)NCc3ccccc3)O2)O1` (stereo partly specified), for which the z-score was -0.345 (inactive).

Turning to `CC(C)CON=C1C[C@@H](O)[C@@H](O)[C@@H]2[C@@H]3C(=O)N(Cc4ccccc4)C(=O)[C@@H]3CC[C@H]12`, the z-score was -0.0223 (inactive).

For `O=C1[C@H]2[C@H]3[C@H](O)[C@H](O)CC(=NO[C@@H]4O[C@H](CO)[C@@H](O)[C@H](O)[C@H]4O)[C@H]3CC[C@H]2C(=O)N1c1ccc(F)cc1F`, the z-score was -0.837 (inactive).

As to `CC(=O)OC[C@H]1O[C@@H](ON=C2[C@H]3CCn4c(=O)n(-c5ccccc5)c(=O)n4[C@H]3[C@H](O)[C@@H]3O[C@H]23)[C@H](OC(C)=O)[C@@H](OC(C)=O)[C@@H]1OC(C)=O`, the z-score is -0.403 (inactive).

Take `C#CCCCON=C1C[C@@H](O)[C@@H](O)[C@@H]2[C@@H]3C(=O)N([C@@H](C)c4ccccc4)C(=O)[C@@H]3CC[C@@H]12`: the z-score was 0.0676 (inactive).

`O=C1[C@H]2[C@H]3[C@H](O)[C@H](O)CC(=NOC[C@@H](O)COCc4ccco4)[C@@H]3CC[C@H]2C(=O)N1C1CCCCC1`: the z-score was 3.23 (inactive).

`C[C@]12CCC3c4ccc(OCC5CO5)cc4CCC3C1CC[C@@H]2O` (stereo partly specified): the z-score was 2.75 (inactive).

Turning to `CCOC(=O)CCN1C(=O)[C@H]2[C@H]3[C@H](O)[C@H](O)CC(=NO[C@@H]4O[C@H](CO)[C@@H](O)[C@H](O)[C@H]4O)[C@H]3CC[C@H]2C1=O`, the z-score was 0.241 (inactive).

Consider `C=CCOCC1CN2[C@@H](CC[C@@H](C)[C@@H]2c2ccc(Br)cc2)C(=O)O1` (stereo partly specified), for which the z-score was 0.829 (inactive).

As for `CO[C@H]1COC(=O)[C@H](C)COC(=O)[C@@H](OCc2ccccc2)C=C[C@@H]1C`, the z-score was -0.745 (inactive).

Take `CC(C)=NOC(C)CN1CCCc2nc(C)c(C)cc21` (stereo unspecified): the z-score was 0.0757 (inactive).
